Reference: PubChem BioAssay (EPA / NIEHS)
Values joined by “and” are separate entries in the source; they are usually repeats but may differ in a detail not shown here. Equal entries are not always repeated. Some compounds were tested as several samples or in several runs, with calls that do not always agree. Active and inactive are the calls of the source. The calls were made as follows: active = hit-call score of the fitted dose curve at least 0.9, where 1 is the maximum; inactive = score below 0.9.

How the values were obtained:
[1] = ATG_EGR_CIS: Attagene CIS-FACTORIAL HepG2 Assay for human Early Growth Response 1 (EGR1) (AID 2282938); settings: HepG2 Attagene CIS-FACTORIAL EGR reporter mRNA; actives raise or lower the signal
Outline: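 Transient transfection of human HepG2 with multiple cis-regulated reporter units, chemical exposure 24 h, total RNA isolated. Reverse transcription, PCR, fluorescent labelling and capillary electrophoresis quantify reporter transcripts; activity fitted bidirectionally against DMSO.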

[2] = ATG_M_19_CIS: Attagene CIS-FACTORIAL HepG2 Assay for M19 Transcription Factor (Internal Marker) (AID 2282939); settings: HepG2 Attagene CIS-FACTORIAL M19 internal marker reporter; actives raise or lower the signal
Outline: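 Background-control endpoint from a multiplexed HepG2 reporter panel. Cells carrying cis-regulated reporter constructs are treated 24 h, then reporter transcripts are amplified, fluorescently labelled and sized by capillary electrophoresis. DMSO defines baseline.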

[3] = ATG_ERE_CIS: Attagene CIS-FACTORIAL HepG2 Assay for Estrogen Response Element (ERE) (AID 2282940); settings: HepG2 ERE cis-reporter, Attagene RNA transcript; actives raise or lower the signal
Outline: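 Cells used were human hepatoma HepG2, transfected with multiple reporter transcription units under cis-regulatory promoters. Reporter mRNA, read 24 h post-dosing via fluorescent RT-PCR products on capillary electrophoresis, was fitted bidirectionally relative to DMSO.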

[4] = ATG_Ets_CIS: Attagene CIS-FACTORIAL HepG2 Assay for human Erythroblast Transformation Specific (ETS) (AID 2282941); settings: HepG2 ETS cis-reporter transcription, actives raise or lower the signal
Outline: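 HepG2 cells transiently transfected with cis-promoter reporter transcription units were dosed for 24 h; reporter mRNA was measured by RT-PCR, 6-FAM primer extension, HpaI digestion and capillary electrophoresis, with bidirectional fitting against DMSO baseline.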

[5] = target: Hepatocyte nuclear factor 3-beta (Homo sapiens) (UniProt Q9Y261); assay: ATG_FoxA2_CIS: Attagene CIS-FACTORIAL HepG2 Assay for human Forkhead box A2 (FOXA2) (AID 2282942); settings: HepG2 cis-reporter transcription factor activity, 24 h; actives raise or lower the signal
Hepatocyte nuclear factor 3-beta (Homo sapiens), sequence (Q9Y261 whole entry, looked up): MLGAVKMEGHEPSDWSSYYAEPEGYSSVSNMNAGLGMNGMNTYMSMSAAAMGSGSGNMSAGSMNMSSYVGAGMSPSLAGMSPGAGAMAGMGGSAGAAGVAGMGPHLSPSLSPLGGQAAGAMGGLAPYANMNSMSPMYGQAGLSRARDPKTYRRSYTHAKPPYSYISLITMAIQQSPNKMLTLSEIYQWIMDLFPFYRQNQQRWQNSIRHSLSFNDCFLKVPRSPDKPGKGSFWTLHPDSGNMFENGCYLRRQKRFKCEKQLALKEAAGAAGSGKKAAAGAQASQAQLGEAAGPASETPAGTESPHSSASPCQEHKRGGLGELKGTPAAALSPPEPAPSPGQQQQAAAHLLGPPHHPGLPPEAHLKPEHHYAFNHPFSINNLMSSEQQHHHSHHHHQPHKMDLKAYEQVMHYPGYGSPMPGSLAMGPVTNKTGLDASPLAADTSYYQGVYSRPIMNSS
Outline: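 Transient MRTU transfection of HepG2 liver cells; 24 h treatment; total RNA → oligo(dT) RT → PCR → FAM primer extension → HpaI cut → CE. Bidirectional fit vs DMSO.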

[6] = ATG_FoxO_CIS: Attagene CIS-FACTORIAL HepG2 Assay for human Forkhead box O (FoxO) (AID 2282943); settings: HepG2 Attagene cis-reporter, FoxO element, mRNA; actives raise or lower the signal
Outline: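 Human hepatoma HepG2 cells carry transiently introduced reporter transcription units controlled by cis promoter elements. Chemical treatment lasted 24 h, and mRNA signal was compared with DMSO.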

[7] = ATG_GATA_CIS: Attagene CIS-FACTORIAL HepG2 Assay for human GATA Binding Protein (AID 2282944); settings: HepG2 GATA cis-element reporter, Attagene multiplex mRNA; actives raise or lower the signal
Outline: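 Endogenous transcription factor activity was captured through cis-promoter-driven reporters in transfected HepG2 cells. After 24 h exposure, reporter transcripts were quantified by RT-PCR with fluorescent capillary electrophoresis, and responses fitted both directions against DMSO.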

[8] = target: Bile acid receptor (Homo sapiens) (UniProt Q96RI1); assay: ATG_IR1_CIS: Attagene CIS-FACTORIAL HepG2 Assay for human Nuclear Receptor Subfamily 1 Group H Member 4 (NR1H4), IR1 submotif (AID 2282946); settings: IR1 reporter transcription, actives raise or lower the signal
Bile acid receptor (Homo sapiens), sequence (Q96RI1 whole entry, looked up, the tested form may be a part): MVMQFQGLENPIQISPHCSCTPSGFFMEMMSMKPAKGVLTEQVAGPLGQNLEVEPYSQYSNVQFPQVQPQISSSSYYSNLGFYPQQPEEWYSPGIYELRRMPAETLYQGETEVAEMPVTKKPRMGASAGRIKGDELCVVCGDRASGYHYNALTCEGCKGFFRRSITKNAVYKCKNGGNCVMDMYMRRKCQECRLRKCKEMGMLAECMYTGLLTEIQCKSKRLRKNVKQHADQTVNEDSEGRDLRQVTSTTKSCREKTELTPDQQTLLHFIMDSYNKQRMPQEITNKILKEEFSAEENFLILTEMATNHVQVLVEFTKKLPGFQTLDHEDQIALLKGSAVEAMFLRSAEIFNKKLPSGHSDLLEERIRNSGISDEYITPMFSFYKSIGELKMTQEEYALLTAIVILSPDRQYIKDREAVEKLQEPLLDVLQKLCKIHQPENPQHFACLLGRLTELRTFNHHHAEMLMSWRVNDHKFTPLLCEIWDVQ
Outline: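 Cells (human HepG2) carry transiently transfected cis-promoter reporter transcription units. Compounds are incubated 24 h, total RNA is reverse-transcribed and amplified, and labelled fragments are resolved by capillary electrophoresis. Curves use DMSO as baseline.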

[9] = ATG_ISRE_CIS: Attagene CIS-FACTORIAL HepG2 Assay for human Interferon Regulatory Factor 1 (IRF1) binding to an Interferon-Stimulated Response Element (ISRE) (AID 2282948); settings: HepG2 ISRE cis-reporter (Attagene), mRNA transcription readout; actives raise or lower the signal
Outline: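 HepG2 cells transiently transfected with multiplexed cis-promoter reporter units; after 24 h compound exposure, reporter mRNA quantified by RT-PCR, FAM labelling, HpaI digestion and capillary electrophoresis. Bidirectional fit versus DMSO baseline.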

[10] = ATG_M_32_CIS: Attagene CIS-FACTORIAL HepG2 Assay for M32 Transcription Factor (Internal Marker) (AID 2282949); settings: HepG2 Attagene cis-factorial M32 reporter, mRNA; actives raise or lower the signal;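 also: background control marker of the multiplexed CIS panel rather than a real target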
Outline: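 Internal background marker read-out: RT-PCR/capillary electrophoresis fluorescence of reporter transcripts from transiently transfected HepG2 cells after 24 h chemical exposure. Activity fitted bidirectionally relative to DMSO negative control.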

[11] = target: Hypoxia-inducible factor 1-alpha (Homo sapiens) (UniProt Q16665); assay: ATG_HIF1a_CIS: Attagene CIS-FACTORIAL HepG2 Assay for human Hypoxia Inducible Factor 1 (HIF1A) (AID 2282951); settings: HepG2 Attagene cis-factorial HIF1a reporter transcription; actives raise or lower the signal
Hypoxia-inducible factor 1-alpha (Homo sapiens), sequence (Q16665 whole entry, looked up, the tested form may be a part): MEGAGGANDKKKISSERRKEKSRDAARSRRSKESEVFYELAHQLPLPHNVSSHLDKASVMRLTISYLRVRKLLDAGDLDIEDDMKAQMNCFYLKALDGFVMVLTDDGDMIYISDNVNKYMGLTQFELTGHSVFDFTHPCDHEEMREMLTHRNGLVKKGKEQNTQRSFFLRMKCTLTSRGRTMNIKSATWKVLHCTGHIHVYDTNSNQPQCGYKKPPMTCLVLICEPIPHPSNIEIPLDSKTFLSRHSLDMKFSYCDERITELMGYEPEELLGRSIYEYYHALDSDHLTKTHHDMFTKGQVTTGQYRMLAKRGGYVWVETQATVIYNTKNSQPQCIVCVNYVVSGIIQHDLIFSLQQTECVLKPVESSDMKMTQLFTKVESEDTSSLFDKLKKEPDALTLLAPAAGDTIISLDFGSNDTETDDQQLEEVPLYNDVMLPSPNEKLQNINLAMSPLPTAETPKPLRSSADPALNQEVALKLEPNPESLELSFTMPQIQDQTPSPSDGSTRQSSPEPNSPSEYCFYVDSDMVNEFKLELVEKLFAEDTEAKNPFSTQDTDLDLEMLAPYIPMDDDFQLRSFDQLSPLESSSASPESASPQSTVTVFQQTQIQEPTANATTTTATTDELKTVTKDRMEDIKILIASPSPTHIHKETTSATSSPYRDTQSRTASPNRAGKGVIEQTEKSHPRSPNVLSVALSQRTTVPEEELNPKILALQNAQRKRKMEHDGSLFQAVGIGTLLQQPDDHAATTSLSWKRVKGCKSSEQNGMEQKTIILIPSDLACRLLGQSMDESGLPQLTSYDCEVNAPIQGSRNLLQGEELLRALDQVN
Outline: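 Transient MRTU transfection of human HepG2 liver cells, 24 h compound treatment, then total RNA isolation, oligo(dT) reverse transcription, PCR amplification, fluorescent labelling and capillary electrophoresis of reporter fragments. Gain or loss relative to DMSO.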

[12] = ATG_M_61_CIS: Attagene CIS-FACTORIAL HepG2 Assay for M61 Transcription Factor (Internal Marker) (AID 2282937); settings: HepG2 Attagene CIS-FACTORIAL M61 internal marker reporter; actives raise or lower the signal
Outline: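 Human liver HepG2, transient MRTU transfection (cis promoter elements), 24 h compound. Total RNA → oligo(dT) RT → PCR → FAM label → HpaI → CE. Internal background marker; bidirectional fitting, DMSO = baseline.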

[13] = ATG_GRE_CIS: Attagene CIS-FACTORIAL HepG2 Assay for human Glucocorticoid Response Elements (GRE) (AID 2282947); settings: HepG2 GRE cis-reporter, Attagene multiplex mRNA; actives raise or lower the signal
Outline: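 Assay uses human hepatoma HepG2 cells transfected with cis-promoter reporter units, exposed 24 h. mRNA from reporters detected by RT-PCR plus capillary electrophoresis; DMSO serves as negative control and baseline.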

[14] = target: Heat shock factor protein 1 (Homo sapiens) (UniProt Q00613); assay: ATG_HSE_CIS: Attagene CIS-FACTORIAL HepG2 Assay for human Heat Shock Transcription Factor 1 (HSE) (AID 2282953); settings: HepG2 HSE cis-reporter, Attagene RNA transcription; actives raise or lower the signal
Heat shock factor protein 1 (Homo sapiens), sequence (Q00613 whole entry, looked up, the tested form may be a part): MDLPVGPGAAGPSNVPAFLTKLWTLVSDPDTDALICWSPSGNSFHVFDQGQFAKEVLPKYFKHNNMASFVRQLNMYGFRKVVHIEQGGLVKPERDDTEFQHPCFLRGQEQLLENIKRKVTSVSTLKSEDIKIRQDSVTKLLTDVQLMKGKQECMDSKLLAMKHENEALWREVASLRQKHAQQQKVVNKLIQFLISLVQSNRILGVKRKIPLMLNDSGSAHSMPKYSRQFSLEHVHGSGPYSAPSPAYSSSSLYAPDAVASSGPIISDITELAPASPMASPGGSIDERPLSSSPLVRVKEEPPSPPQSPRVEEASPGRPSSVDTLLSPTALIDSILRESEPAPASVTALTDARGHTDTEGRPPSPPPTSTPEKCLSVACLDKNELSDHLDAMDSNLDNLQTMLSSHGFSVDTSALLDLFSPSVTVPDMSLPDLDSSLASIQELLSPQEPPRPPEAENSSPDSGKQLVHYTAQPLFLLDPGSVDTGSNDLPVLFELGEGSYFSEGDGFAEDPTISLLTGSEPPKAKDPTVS
Outline: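 Cells were transfected with cis-element-driven reporter constructs, dosed for 24 h, then total RNA was reverse-transcribed and reporter cDNA amplified, FAM-labelled and digested with HpaI. Fragments were resolved by capillary electrophoresis; gain or loss was fitted against DMSO.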

[15] = ATG_MRE_CIS: Attagene CIS-FACTORIAL HepG2 Assay for human Metal Responsive Element (MRE) (AID 2282954); settings: HepG2 MRE cis-reporter transcription, Attagene multiplex; actives raise or lower the signal
Outline: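 After a 24 h chemical exposure, transiently transfected HepG2 cells yield RNA whose reporter sequences are amplified, FAM-labelled and sized by capillary electrophoresis. Curves are fitted bidirectionally relative to DMSO.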

[16] = target: Hepatocyte nuclear factor 6 (Homo sapiens) (UniProt Q9UBC0); assay: ATG_HNF6_CIS: Attagene CIS-FACTORIAL HepG2 Assay for human Hepatocyte Nuclear Factor 6 (HNF6) (AID 2282952); settings: HepG2 Attagene cis-factorial HNF6 reporter transcription; actives raise or lower the signal
Hepatocyte nuclear factor 6 (Homo sapiens), sequence (Q9UBC0 whole entry, looked up, the tested form may be a part): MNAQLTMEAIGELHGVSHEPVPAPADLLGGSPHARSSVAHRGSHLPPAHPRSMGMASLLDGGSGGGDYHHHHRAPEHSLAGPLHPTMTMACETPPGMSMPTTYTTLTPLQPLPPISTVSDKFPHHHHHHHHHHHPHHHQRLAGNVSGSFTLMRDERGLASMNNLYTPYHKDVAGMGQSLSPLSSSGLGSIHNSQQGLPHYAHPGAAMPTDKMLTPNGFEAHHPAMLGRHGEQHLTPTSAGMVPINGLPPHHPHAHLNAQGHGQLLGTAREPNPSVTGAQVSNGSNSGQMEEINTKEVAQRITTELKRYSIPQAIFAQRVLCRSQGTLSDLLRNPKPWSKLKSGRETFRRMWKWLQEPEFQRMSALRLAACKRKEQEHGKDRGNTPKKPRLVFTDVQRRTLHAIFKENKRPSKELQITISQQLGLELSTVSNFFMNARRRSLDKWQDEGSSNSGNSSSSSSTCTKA
Outline: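 HepG2 cells transiently transfected with cis-element-driven multiplexed reporter units measuring endogenous transcription factor activity. After 24 h exposure, reporter mRNA quantified by RT-PCR, FAM-labelled fragments and capillary electrophoresis; bidirectional fitting versus DMSO.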

[17] = ATG_PBREM_CIS: Attagene CIS-FACTORIAL HepG2 Assay for human Phenobarbital-responsive Enhancer Module (PBREM) (AID 2282955); settings: HepG2 PBREM cis-reporter, Attagene multiplexed transcription; actives raise or lower the signal
Outline: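 Endogenous transcription factors in human liver HepG2 cells drive a PBREM cis-element reporter, whose transcript level after 24 h treatment is quantified by RT-PCR with capillary electrophoresis; activity fitted in both directions against DMSO.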

[18] = ATG_M_06_CIS: Attagene CIS-FACTORIAL HepG2 Assay for M06 Transcription Factor (Internal Marker) (AID 2282950); settings: HepG2 Attagene CIS-FACTORIAL M06 internal marker reporter; actives raise or lower the signal
Outline: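 Steps: transfect HepG2 with multiplexed cis-element reporter constructs; dose chemical 24 h; extract RNA with DNase treatment; reverse-transcribe, PCR-amplify, 6-FAM label, HpaI digest; separate fragments by capillary electrophoresis. Activity fitted both directions versus DMSO.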

[19] = ATG_GLI_CIS: Attagene CIS-FACTORIAL HepG2 Assay for human Zinc Finger Protein GLI1 (AID 2282945); settings: HepG2, Attagene cis-factorial reporter mRNA, GLI element; actives raise or lower the signal
Outline: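 Bidirectional curve fits relative to DMSO, using reporter mRNA levels from RT-PCR plus capillary electrophoresis. Cells were HepG2 transiently carrying cis-regulated reporter constructs, harvested 24 h after dosing.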

CCC(C)(c1ccc(O)cc1)c1ccc(O)cc1
AC50 [1]: 48.8 µM (active) | outcome [1]: inactive | outcome [2]: inactive | AC50 [3]: 198 nM (active) [middle of 4 runs] | AC50 [4]: 53.8 µM (active) | outcome [4]: inactive | outcome [5]: inactive | outcome [6]: inactive | AC50 [7]: 44.9 µM (active) | outcome [7]: inactive | AC50 [8]: 43 µM (active) and 33.4 µM (active) and 54.5 µM (active) | outcome [8]: inactive | AC50 [9]: 45.6 µM (active) and 50.3 µM (active) and 33.4 µM (active) | outcome [9]: inactive | outcome [10]: inactive | AC50 [11]: 75.9 nM (active) and 26.2 µM (active) | outcome [11]: inactive

CC1=C2C[C@H]3[C@@H](CC=C4C[C@@H](O)CC[C@@]43C)[C@@H]2CC[C@]12O[C@@H]1C[C@H](C)CN[C@H]1[C@H]2C
outcome [12]: inactive | outcome [1]: inactive | outcome [2]: inactive | outcome [3]: inactive | outcome [4]: inactive | AC50 [5]: 13 µM (active) | outcome [6]: inactive | outcome [7]: inactive | AC50 [8]: 8.12 µM (active) | outcome [13]: inactive | outcome [9]: inactive | outcome [10]: inactive | outcome [11]: inactive | outcome [14]: inactive | AC50 [15]: 16.1 µM (active)

CCOP(=S)(OCC)SCSC(C)(C)C
outcome [12]: inactive | outcome [1]: inactive | outcome [2]: inactive | AC50 [3]: 29.7 µM (active) and 5.91 µM (active) | outcome [4]: inactive | outcome [5]: inactive | outcome [6]: inactive | outcome [7]: inactive | AC50 [9]: 63.5 µM (active) | outcome [9]: inactive | outcome [10]: inactive | outcome [11]: inactive | outcome [16]: inactive | outcome [14]: inactive | outcome [15]: inactive | outcome [17]: inactive

Cc1ccc(O)c(C)c1
outcome [1]: inactive | outcome [2]: inactive | outcome [3]: inactive | outcome [4]: inactive | outcome [5]: inactive | outcome [6]: inactive | outcome [7]: inactive | outcome [9]: inactive | outcome [10]: inactive | outcome [18]: inactive | outcome [11]: inactive | outcome [16]: inactive | outcome [14]: inactive | outcome [15]: inactive

O=C(NC(=O)c1cc(F)c(F)cc1Cl)Nc1cc(F)ccc1N1CCC(C(=O)O)CC1
outcome [12]: inactive | outcome [1]: inactive | outcome [2]: inactive | outcome [3]: inactive | outcome [4]: inactive | outcome [5]: inactive | outcome [6]: inactive | outcome [7]: inactive | outcome [19]: inactive | outcome [9]: inactive | outcome [10]: inactive | outcome [11]: inactive | outcome [14]: inactive | outcome [15]: inactive

CCC(C)(CC)c1cc(NC(=O)c2c(OC)cccc2OC)on1
outcome [12]: inactive | outcome [1]: inactive | outcome [2]: inactive | outcome [4]: inactive | outcome [5]: inactive | outcome [6]: inactive | outcome [7]: inactive | outcome [19]: inactive | outcome [9]: inactive | outcome [10]: inactive | outcome [18]: inactive | AC50 [11]: 8.77 µM (active) | outcome [16]: inactive | outcome [14]: inactive | AC50 [15]: 14.4 µM (active)

CCSC(=O)N(CC)C1CCCCC1
outcome [1]: inactive | outcome [2]: inactive | outcome [3]: inactive | outcome [4]: inactive | outcome [5]: inactive | outcome [6]: inactive | outcome [7]: inactive | outcome [8]: inactive | outcome [9]: inactive | outcome [10]: inactive | outcome [11]: inactive | outcome [16]: inactive | outcome [14]: inactive | outcome [15]: inactive
